Test results from PubChem BioAssay (NCATS).
Inconclusive results are not listed. Where a call stands in place of a potency, no number is given. Calls of active or inactive are those of the source. Calls follow the shape of the dose curve; as a rule, active = well fitted curve in the direction sought with a large enough effect; inconclusive = small, poorly fitted or top-dose-only effect, or another doubt; inactive = no such curve, though single readings can be large; an effect the other way counts as inactive or inconclusive.

Experiments:
[1] = molecular target: Metallo-beta-lactamase type 2 (Klebsiella pneumoniae) (UniProt C7C422); test: qHTS to identify inhibitors of the New Delhi Metallo-beta-lactamase (NDM): assay validation screen against the NCATS LOPAC Collection (AID 1794843); settings: NDM-1 enzyme, nitrocefin hydrolysis, absorbance 485 nm; series mostly up to 38.4 µM;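 also: nitrocefin turnover by NDM-1 measured as 485 nm absorbance at plateau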
Sequence of Metallo-beta-lactamase type 2 (Klebsiella pneumoniae) (C7C422 whole entry, looked up): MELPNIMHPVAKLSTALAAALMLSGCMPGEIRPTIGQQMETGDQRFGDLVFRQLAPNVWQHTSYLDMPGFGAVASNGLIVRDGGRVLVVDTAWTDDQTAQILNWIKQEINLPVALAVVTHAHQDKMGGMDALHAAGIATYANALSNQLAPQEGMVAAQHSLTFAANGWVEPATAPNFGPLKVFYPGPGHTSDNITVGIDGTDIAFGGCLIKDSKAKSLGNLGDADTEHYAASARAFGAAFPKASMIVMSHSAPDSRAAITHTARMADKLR
Method in brief: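 Enzyme 2 nM final, 50 mM HEPES pH 7.0, 1 uM ZnSO4, 0.01% Tween20; cpds in DMSO, preincub w/ enzyme; + nitrocefin (50 uM stock); A485 at plateau; no-enzyme column as blank.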

[2] = molecular target: Glutathione peroxidase 1 (Homo sapiens) (UniProt P07203); test: Primary qHTS Assay for Inhibitors of Recombinant Selenoprotein Glutathione Peroxidase 1 (GPX1) (AID 1845191); settings: recombinant GPX1, GR-coupled NADPH fluorescence, 15 min; series mostly up to 48.8 µM; also: nearly all actives have a fitted effect of over 65% in size
Sequence of Glutathione peroxidase 1 (Homo sapiens) (P07203 whole entry, looked up): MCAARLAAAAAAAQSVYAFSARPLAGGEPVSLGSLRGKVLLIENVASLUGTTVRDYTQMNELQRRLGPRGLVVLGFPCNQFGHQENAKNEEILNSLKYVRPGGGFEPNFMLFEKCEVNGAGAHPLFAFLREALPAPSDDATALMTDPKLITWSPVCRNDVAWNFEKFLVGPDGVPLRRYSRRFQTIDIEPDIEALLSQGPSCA
Method in brief: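 Recombinant GPX1 (10 nM final) was preincubated with compound for 30 min at room temperature, then reacted with 1 mM GSH, 0.5 mM CHP, 0.5 mM NADPH and 100 nM glutathione reductase; NADPH fluorescence (340/450 nm) was read at 0 and 15 min.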

[3] = molecular target: Phospholipid hydroperoxide glutathione peroxidase GPX4 (Homo sapiens) (UniProt P36969); test: Primary qHTS Assay for Inhibitors of Recombinant Selenoprotein Glutathione Peroxidase 4 (GPX4) (AID 1845192); settings: recombinant GPX4, GR-coupled NADPH fluorescence, 15 min; series mostly up to 50 µM; also: nearly all actives have a fitted effect of over 65% in size
Sequence of Phospholipid hydroperoxide glutathione peroxidase GPX4 (Homo sapiens) (P36969 whole entry, looked up): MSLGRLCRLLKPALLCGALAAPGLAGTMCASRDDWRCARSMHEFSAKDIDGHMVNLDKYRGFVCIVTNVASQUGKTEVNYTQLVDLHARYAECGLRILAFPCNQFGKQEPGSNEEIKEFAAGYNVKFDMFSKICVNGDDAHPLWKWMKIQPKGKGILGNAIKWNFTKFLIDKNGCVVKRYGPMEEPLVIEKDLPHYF
Method in brief: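 GR-coupled readout: 100 nM GR, 1 mM GSH, 0.5 mM NADPH; NADPH fluorescence (ex 340/em 450 nm) read at t=0 and after 15 min RT. GPX4 200 nM, preincubated 30 min with compound; substrate 0.5 mM CHP.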

[4] = HepG2 viability counterscreen (readout 2: ATP content) against the NCATS DSHEA and TCM libraries (AID 1794840); settings: ATP content luminescence; series mostly up to 27.3 µM;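 also: HepG2 cells exposed to substances for about 24 h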
Method in brief: (§1)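 Cytotoxicity was assessed in HepG2 cells plated at 1,000 cells/well and exposed for about 24 hours to a concentration series. Protease activity and ATP content were measured sequentially in each well.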

[5] = molecular target: Cytochrome P450 3A4 (Homo sapiens) (UniProt P08684); test: qHTS for inhibitors of CYP3A4 against the NCATS DSHEA and TCM libraries (AID 1919971); settings: recombinant CYP3A4 enzyme activity, luminescence qHTS; series mostly up to 34.1 µM;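 also: inhibition lowers luminescence from luciferin made by CYP3A4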
Sequence of Cytochrome P450 3A4 (Homo sapiens) (P08684 whole entry, looked up): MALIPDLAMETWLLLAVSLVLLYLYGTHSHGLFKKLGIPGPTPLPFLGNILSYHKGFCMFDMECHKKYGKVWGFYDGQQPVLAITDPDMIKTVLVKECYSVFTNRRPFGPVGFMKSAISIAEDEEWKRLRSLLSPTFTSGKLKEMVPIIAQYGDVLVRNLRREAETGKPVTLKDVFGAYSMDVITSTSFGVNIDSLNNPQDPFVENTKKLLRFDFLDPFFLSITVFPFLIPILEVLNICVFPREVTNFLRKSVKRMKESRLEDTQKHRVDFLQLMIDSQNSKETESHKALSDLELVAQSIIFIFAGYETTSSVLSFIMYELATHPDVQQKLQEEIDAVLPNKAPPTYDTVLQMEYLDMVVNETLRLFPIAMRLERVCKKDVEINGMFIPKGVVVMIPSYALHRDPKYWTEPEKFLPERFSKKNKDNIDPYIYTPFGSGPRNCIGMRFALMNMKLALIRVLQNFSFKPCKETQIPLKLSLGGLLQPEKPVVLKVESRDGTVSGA
Method in brief: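 Luminescent P450-Glo readout. Enzyme plus pro-luciferin substrate in manufacturer buffer (typically 100 mM KPO4); 15 min RT preincubation; 1x NADPH regenerating system, 30-45 min RT in the dark; detection reagent 30 min.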

[6] = HepG2 viability counterscreen (readout 1: protease activity) against the NCATS DSHEA and TCM libraries (AID 1794841); settings: qHTS concentration series; series mostly up to 27.3 µM;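 also: cells exposed to compounds for about 24 h before the protease read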
Method in brief: as §1

In the case of C=Cc1c(C)c2cc3[nH]c(cc4nc(cc5nc(cc1[nH]2)C(C)=C5CCC(=O)O)C(CCC(=O)O)=C4C)c(C)c3C=C, the outcome [1] was “inactive”, the Potency [2] was “inactive” and the Potency [3] was “inactive”.

For Cc1c(O)cccc1C(=O)N[C@@H](CSc1ccccc1)[C@H](O)CN1C[C@H]2CCCC[C@H]2C[C@H]1C(=O)NC(C)(C)C, the outcome [1] was “inactive”, the Potency [2] was “inactive” and the Potency [3] was “inactive”.

For CN(C)CCOC(C)(c1ccccc1)c1ccccn1 (stereo unspecified), the outcome [1] was “inactive”, the Potency [2] was “inactive” and the Potency [3] was “inactive”.

For CN1CCN(C2Cc3ccccc3Sc3ccc(Cl)cc32)CC1 (stereo unspecified), the outcome [1] was “inactive”, the Potency [2] was “inactive” and the Potency [3] was “inactive”.

With CC12CCC(CC1)C(C)(C)O2 the outcome [4] was “inactive”, the Potency [2] was “inactive” and the Potency [3] was “inactive”. The outcome [5] was “inactive”.

With CCCCN(CCCC)CC(O)c1cc(Cl)cc2c1-c1ccc(Cl)cc1/C2=C/c1ccc(Cl)cc1 (stereo unspecified) the outcome [1] was “inactive” and the Potency [2] was “inactive”.

With Nc1ncnc2c1ncn2[C@@H]1O[C@H](CO)[C@@H](O)[C@H]1O the outcome [1] was “inactive”, the Potency [2] was “inactive” and the Potency [3] was “inactive”.

In the case of CC(C)(C)[C@]1(O)CCN2C[C@H]3c4ccccc4CCc4cccc(c43)[C@@H]2C1, the outcome [1] was “inactive” and the Potency [2] was “inactive”.

For CC(=O)c1ccc2c(c1)N(CCCN(C)C)c1ccccc1S2, the outcome [1] was “inactive” and the Potency [2] was “inactive”.

For CCN(CC)CCNC(=O)c1c(C)[nH]c(/C=C2\C(=O)Nc3ccc(F)cc32)c1C, the outcome [1] was “inactive”, the Potency [2] was “inactive” and the Potency [3] was “inactive”.

With CC(CN1c2ccccc2Sc2ccccc21)N(C)C (stereo unspecified) the outcome [1] was “inactive”, the Potency [2] was “inactive” and the Potency [3] was “inactive”.

With CC(=O)OCC(=O)[C@@]1(O)CC[C@H]2[C@@H]3CCC4=CC(=O)CC[C@]4(C)[C@H]3C(=O)C[C@@]21C the outcome [1] was “inactive” and the Potency [2] was “inactive”.

With CC1=C(CC(=O)O)c2cc(F)ccc2/C1=C\c1ccc(S(C)(=O)=O)cc1 the outcome [1] was “inactive”, the Potency [2] was “inactive” and the Potency [3] was “inactive”.

In the case of CCN(CC)C(C)CN1c2ccccc2Sc2ccccc21 (stereo unspecified), the outcome [1] was “inactive”, the Potency [2] was “inactive” and the Potency [3] was “inactive”.

In the case of CCCn1cnc2c1c(=O)n(CCCCC(C)=O)c(=O)n2C, the outcome [1] was “inactive”, the Potency [2] was “inactive” and the Potency [3] was “inactive”.

With Nc1cc(=O)[nH]c(N)n1 the outcome [1] was “inactive” and the Potency [2] was “inactive”.

With CN(C)CCCN1c2ccccc2Sc2ccc(Cl)cc21 the outcome [1] was “inactive”, the Potency [2] was “inactive” and the Potency [3] was “inactive”.

With CC(C)NC[C@H](O)c1ccc(O)c(O)c1 the outcome [1] was “inactive”, the Potency [2] was “inactive” and the Potency [3] was “inactive”.

With OCCN1CCN(CCCN2c3ccccc3Sc3ccc(Cl)cc32)CC1 the outcome [1] was “inactive” and the Potency [2] was “inactive”.

In the case of C[C@](N)(Cc1ccc(O)cc1)C(=O)O, the outcome [1] was “inactive” and the Potency [2] was “inactive”.

In the case of O=C1O[C@H]([C@@H](O)CO)C(O)=C1O, the outcome [4] was “inactive”, the outcome [6] was “inactive” and the Potency [2] was “inactive”. The Potency [3] was “inactive” and the outcome [5] was “inactive”.

With O=C(O)c1ccccc1O the outcome [4] was “inactive”, the outcome [6] was “inactive” and the outcome [5] was “inactive”.

With NC(=O)c1ncn([C@@H]2O[C@H](CO)[C@@H](O)[C@H]2O)n1 the outcome [1] was “inactive”, the Potency [2] was “inactive” and the Potency [3] was “inactive”.

For O=C1N=C(O)CN1/N=C/c1ccc(-c2ccc([N+](=O)[O-])cc2)o1, the outcome [1] was “inactive”, the Potency [2] was “inactive” and the Potency [3] was “inactive”.

For CNCCCC1c2ccccc2C=Cc2ccccc21, the outcome [1] was “inactive” and the Potency [2] was “inactive”.

For CNCCC(Oc1ccc(C(F)(F)F)cc1)c1ccccc1 (stereo unspecified), the outcome [1] was “inactive” and the Potency [2] was “inactive”.

For COC(=O)C1=C(C)NC(C)=C(C(=O)OC)C1c1ccccc1[N+](=O)[O-], the outcome [1] was “inactive”, the Potency [2] was “inactive” and the Potency [3] was “inactive”.

For CC1=C(CC(=O)O)c2cc(F)ccc2/C1=C\c1ccc(S(C)=O)cc1 (stereo unspecified), the outcome [1] was “inactive”, the Potency [2] was “inactive” and the Potency [3] was “inactive”.

With N=c1c[n+](N2CCOCC2)[n-]o1 the outcome [1] was “inactive”, the Potency [2] was “inactive” and the Potency [3] was “inactive”.

For CC1=C(/C=C/C(C)=C/C=C/C(C)=C/C(=O)O)C(C)(C)CCC1, the outcome [1] was “inactive”, the Potency [2] was “inactive” and the Potency [3] was “inactive”.

In the case of CC(C)C(=O)c1c(C(C)C)nn2ccccc12, the outcome [1] was “inactive”, the Potency [2] was “inactive” and the Potency [3] was “inactive”.

In the case of CC(CN(C)C)CN1c2ccccc2CCc2ccccc21 (stereo unspecified), the outcome [1] was “inactive”, the Potency [2] was “inactive” and the Potency [3] was “inactive”.

With C[C@]12CC[C@@H]3c4ccc(O)cc4CC[C@H]3[C@@H]1CCC2=O the outcome [1] was “inactive”, the Potency [2] was “inactive” and the Potency [3] was “inactive”.

With CSc1ccc2c(c1)N(CCC1CCCCN1C)c1ccccc1S2 (stereo unspecified) the outcome [1] was “inactive”, the Potency [2] was “inactive” and the Potency [3] was “inactive”.

For C[C@]12C[C@H](O)[C@H]3[C@@H](CCC4=CC(=O)CC[C@@]43C)[C@@H]1CC[C@@H]2C(=O)CO, the outcome [1] was “inactive” and the Potency [2] was “inactive”.

With CNCC(O)c1ccc(O)c(O)c1 (stereo unspecified) the outcome [1] was “inactive”, the Potency [2] was “inactive” and the Potency [3] was “inactive”.

In the case of CC1=C(C/C=C(\C)CCC[C@H](C)CCC[C@H](C)CCCC(C)C)C(=O)c2ccccc2C1=O, the outcome [4] was “inactive”, the outcome [6] was “inactive” and the Potency [3] was “inactive”.

For CN(C)CC[C@@H](c1ccc(Cl)cc1)c1ccccn1, the outcome [1] was “inactive”, the Potency [2] was “inactive” and the Potency [3] was “inactive”.

For COCCOC(=O)C1=C(C)NC(C)=C(C(=O)OC/C=C/c2ccccc2)C1c1cccc([N+](=O)[O-])c1 (stereo unspecified), the outcome [1] was “inactive”, the Potency [2] was “inactive” and the Potency [3] was “inactive”.

With NC(N)=NCCC[C@H](N)C(=O)O the outcome [4] was “inactive”, the outcome [6] was “inactive” and the outcome [1] was “inactive”. For the same compound, the Potency [2] was “inactive”, the Potency [3] was “inactive” and the outcome [5] was “inactive”.
